The values below come from ChEMBL document CHEMBL3988442, “University of Dundee, Small-Polar-MMV Screening Library” (2021).

Screen size: about 48,000 compounds; about 13,000 (27%) showed an effect of 50% or more. This is one part of the list.

The experiment concerns Wolbachia pipientis. The experiment is described as follows: Anti-Wolbachia Cell-Based Screen. In kind it is functional. On the set-up: scale not given: in the data most compounds retested in dose-response had high values. To be noted: 5 µM.
Regarding `O=C(O)C(F)(F)F.O=C(O)C(F)(F)F.O=C(c1ccncc1)N1CCCC2(CCN(c3cccnc3)C2=O)C1` (configuration not stated), the “Percent Effect” value is reported as -3.414%.
With `CN(Cc1nccn1CC(F)(F)F)C(=O)c1ccc2c(c1)OCO2`, the “Percent Effect” value turned out to be 110.7%.
The same measure for `CN1CCO[C@@H]2CN(S(=O)(=O)c3ccccc3F)CC[C@@H]2C1.O=C(O)C(F)(F)F`: -5.27%; for `COC(=O)[C@@H]1CN(S(=O)(=O)c2ccccc2)CCN1S(C)(=O)=O`: -4.195%.
The same measure for `c1cnn(C2CN(CCCOc3ccc4c(c3)OCO4)C2)c1`: -8.072%; for `Cc1ccc(-c2nc(CC(=O)NCC3CCCOC3)cs2)o1` (configuration not stated): 16.72%; for `CCOc1cc(C(=O)N2CCCC(n3cncn3)C2)ccc1C` (configuration not stated): 31.02%.
The same measure for `O=C(c1cccn1Cc1cccs1)N1CCCC1Cn1cccn1` (configuration not stated): 4.58%.
As to `CC(C)C(=O)N1CCN(c2cc(N(C)C)cnn2)CC1`, the “Percent Effect” value is 9.778%.
Then `COCc1ccccc1CNc1nnc(C)c(C)c1C#N`, with -9.449%; and `COc1ccccc1CC1CCN(C(=O)CCc2ccccn2)CC1`, with -10.18%.
Then `O=C(NCCCC(=O)N1Cc2ccccc2C1)NCc1ccsc1`, with 1.068%; and `O=C(COCCc1ccccc1)N1CCCC(n2cccn2)C1` (configuration not stated), with 5.674%; and `COc1ccc(S(=O)(=O)NC2(CC(N)=O)CCC2)cc1`, with 1.65%.
The same measure for `Cc1nc(CCNC(=O)NC2CCCN(c3ncccn3)C2)cs1` (configuration not stated): 107.1%.
With `Cc1ccc(C(=O)NC2CCN(C(=O)Nc3ccccn3)CC2)s1`, the “Percent Effect” value came out at 106.5%.
Then `COC1CN(C(=O)Nc2ccccc2)CCC(=O)N(C)c2ccccc21` (configuration not stated), with 93.19%; and `N#Cc1ccc(F)c(CN2CCc3sccc3C2)c1`, with 10.21%; and `CC(NCc1c(C(C)C)nn(C)c1N(C)C)C(=O)NC1CCCC1.Cl` (configuration not stated), with -15.88%.
The same measure for `Cc1cccc(N2CCc3ncc(CNS(C)(=O)=O)n3CC2)n1.O=C(O)C(F)(F)F`: 88.7%.
The same measure for `CN(Cc1nnc(C2CC2)o1)C1CCN(CCCc2cnn(C)c2)C1` (configuration not stated): 3.532%.
With `CCN(CC)C(=O)CN1CCCC1C(=O)N(C)C` (configuration not stated), the “Percent Effect” value came to 1.193%.
Then `COc1ccc(NC(=O)Nc2c(O)c3ccccc3oc2=O)cc1`, with 106%; and `N#Cc1ccccc1OCCN1CCCCC1C(=O)N1CCOCC1` (configuration not stated), with 9.052%.
The same measure for `Cc1cccc(N2CCN(CCC(=O)NCc3cnc(C)cn3)CC2)c1`: -29.47%; for `Cc1nc2c(c(N3CCC(O)(CN4CCCC4)CC3)n1)CCNCC2`: -22.09%.
Then `CCc1nc(C2CCCN2CC(=O)Nc2c(C)n[nH]c2C)no1` (configuration not stated), with 6.679%; and `CCN1CCC2(CC1)C(=O)N(c1ccc(C)nc1)CCN2CC(C)C.O=C(O)C(F)(F)F`, with -13.38%.
`O=C(N[C@@H]1CN(Cc2cccc3[nH]ccc23)C[C@H]1O)c1cscn1`: the “Percent Effect” value is on record as 113.8%.
`Cc1ccc(C(=O)N(CC(=O)O)CC(C)C)cc1F`: the “Percent Effect” value was 102.6%.
For `CC(C)(C)OCCN1CCCC1c1nc(Cc2ccc(F)cc2)no1` (configuration not stated), the “Percent Effect” value came to 28.24%.
The same measure for `c1ccc2c(c1)COC1(CCCC1)N2`: 105.5%; for `COc1ccnc(N2Cc3cnc(C(C)(C)C)nc3C2)n1`: -13.37%.
The same measure for `CC(C)c1nc(N2CC[C@@H](N(C)CCc3ccccn3)[C@H](O)C2)no1`: -7.34%; for `CCN(CC)CC(=O)N1CCN(CCc2ccncc2)CC1`: -8.418%.
The same measure for `CC1c2ncc(CN3CCN(C)CC3)n2CCN1Cc1ccsc1.O=C(O)C(F)(F)F.O=C(O)C(F)(F)F.O=C(O)C(F)(F)F` (configuration not stated): 104.7%.
Regarding `CN(CC(=O)N1CCCC1c1noc(C2CC2)n1)S(C)(=O)=O` (configuration not stated), the “Percent Effect” value is -4.579%.
Then `O=C(c1cccc2c1OCO2)N1CCCC1c1noc(C2CC2)n1` (configuration not stated), with -8.169%; and `CC1(c2ccccc2)CCCN(Cc2nnc(-c3cccnc3)o2)C1` (configuration not stated), with -17.9%; and `N#Cc1cc(NC(=O)c2cscn2)ccc1N1CCC(O)CC1`, with -15.52%.
On to `Cc1cnn(CC2CCCN2C(=O)Cc2ccc3c(c2)CCO3)c1` (configuration not stated), for which the “Percent Effect” value was 96.14%.
As to `O=C(O)C(F)(F)F.O=C(O)C(F)(F)F.O=C(O)C(F)(F)F.c1cnn(C[C@@H]2C[C@@H]3CN(CC4CC4)CC[C@@H]3N2c2nccs2)c1`, the “Percent Effect” value stood at 119.3%.
The same measure for `COc1cccc(C(CO)NC(=O)NC(C)C)c1` (configuration not stated): -12.05%; for `CCc1nc2c(c(N3CCOCC3)n1)CCN(C(=O)c1ccon1)CC2`: 0.9669%; for `CCc1ncc2c(n1)CN(CC(=O)Nc1ccc(Cl)cn1)CC2`: -11.22%.
On to `CCS(=O)(=O)N1CCc2cc(C(=O)NC)c(N(C)C)nc2CC1`, for which the “Percent Effect” value is listed as 15.07%.
Regarding `O=C(c1cc(COc2ccc3c(c2)OCO3)[nH]n1)N1CCSCC1`, the “Percent Effect” value is listed as 4.191%.
Then `CS(=O)(=O)CCSCc1ccc(Br)c(F)c1`, with -8.514%; and `O=C(c1cc(F)cc(Cl)c1)N1CCN(CCO)[C@@H]2CS(=O)(=O)C[C@@H]21`, with -9.741%; and `Cc1cc(-c2ccc(=O)n(CCNC(=O)C3CCCCC3)n2)c(C)o1`, with 127.3%.
Then `O=C(CCCc1ccc(F)cc1)N1C[C@@H](CN2CCOCC2)[C@@H](CO)C1`, with -13.37%.
Turning to `CSc1ccccc1CN1CCCn2nc(CNC(=O)N(C)C)cc2C1`, the “Percent Effect” value is 2.043%.
